# Source: PubChem BioAssay (Tox21)
# Inconclusive results are not listed. A call without a number means that no potency is given here. More than one record can exist for a structure, and the calls need not agree. Calls of active or inactive are those of the source. Unless noted, the call rests on the fitted dose curve; in most records, active means well fitted curve in the direction sought with a large enough effect in the repeat runs; inconclusive means weak or mixed curves; inactive means no such curve, though single readings can be large; an effect the other way counts as inactive or inconclusive.
# Experiments:
# [1] = qHTS assay to identify small molecule agonists of the vitamin D receptor (VDR) signaling pathway - cell viability counter screen (AID 743224); further: series mostly up to about 63 µM; nearly all actives have a fitted effect of over 50% in size
# Procedure, shortened: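 In parallel with the bla FRET readout, cytotoxicity toward VDR-bla cells after 16 h compound exposure was assessed by CellTiter-Glo, with luminescence recorded after a 30 min room-temperature incubation.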
# [2] = qHTS assay to identify small molecule antagonists of the vitamin D receptor (VDR) signaling pathway - cell viability counter screen (AID 743225); further: nearly all actives have a fitted effect of over 50% in size
# Procedure, shortened: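 In this counter screen, VDR-bla HEK 293T cells receive test compound plus 3 nM final calcitriol for 16 h at 37C. Room-temperature steps of 2 h with the beta-lactamase substrate, then 30 min with CellTiter-Glo, precede the luminescence read.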
# [3] = qHTS assay to identify small molecule agonists of the NFkB signaling pathway (AID 1159509; active means well fitted curve in the direction sought with a large enough effect in the signal ratio in the repeat runs, not every such curve was filed as active; the % refers to the signal ratio; further: series mostly up to about 61 µM)
# Procedure, shortened: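 Readout: FRET fluorescence, 405 nm excitation, 460/530 nm emission; beta-lactamase expression disrupts FRET. Cells: ME-180 stably carrying NF-kB-driven bla reporter. Compound exposure 5 hr, 37 C, 5% CO2.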
# [4] = qHTS assay to identify small molecule agonists of the NFkB signaling pathway - cell viability counter screen (AID 1159515; calls by dose curve; further: series mostly up to about 61 µM; nearly all actives have a fitted effect of over 55% in size)
# Procedure, shortened: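 Plate 2,000 NFkB-bla ME-180 cells/well; incubate overnight. Add compounds, 5 hr at 37 C. Add FRET substrate, 1.5 hr RT. Add CellTiter-Glo, 30 min RT; read luminescence.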
# [5] = qHTS assay to identify small molecule agonists of the endoplasmic reticulum stress response signaling pathway (AID 1159516; active means well fitted activation curve with a large enough effect in the signal ratio in the repeat runs, not every such curve was filed as active; the % refers to the signal ratio)
# Procedure, shortened: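 Beta-lactamase expression from the ER stress response element in HeLa reporter cells is quantified with the LiveBLAzer B/G FRET substrate, read at 405 nm excitation after 2 hr at room temperature, following 5 hr compound treatment at 37 C.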
# [6] = qHTS assay to identify small molecule agonists of the endoplasmic reticulum stress response signaling pathway - cell viability counter screen (AID 1159517; calls by dose curve; further: series mostly up to about 61 µM; nearly all actives have a fitted effect of over 50% in size)
# Procedure, shortened: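 After overnight attachment, ESRE-bla HeLa cells were treated with Tox21 library compounds for 5 hr. CellTiter-Glo luminescence, read 30 min post-addition at room temperature, reported viability.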
# [7] = qHTS assay to identify small molecule antagonists of the retinoid-related orphan receptor gamma (ROR-gamma) signaling pathway - cell viability counter screen (AID 1159520); further: nearly all actives have a fitted effect of over 50% in size; further: potency means the concentration at half of the fitted maximal effect
# Procedure, shortened: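 Cytotoxicity was read from cellular ATP (CellTiter-Glo luminescence) after 16 hr at 37 C with 1 uM doxycycline induction. The inducer was added 2 hr after compound transfer to Tet-on ROR gamma CHO cells.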
# [8] = qHTS assay to identify small molecule agonists of the AP-1 signaling pathway - cell viability counter screen (AID 1159525; calls by dose curve; further: nearly all actives have a fitted effect of over 55% in size; further: potency means the concentration at half of the fitted maximal effect)
# Procedure, shortened: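 Intracellular ATP by Cell Titer Glo luminescence (30 min, RT) in the same ME-180 AP-1-bla wells after the 5 h compound exposure at 37 °C. Normalised to tetra n-octyl ammonium bromide and DMSO controls.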
# [9] = qHTS assay to identify small molecule agonists of the AP-1 signaling pathway (AID 1159526; calls by dose curve)
# [10] = target: Retinoic acid receptor RXR-alpha (Homo sapiens) (UniProt P19793); assay: qHTS assay to identify small molecule agonists of the RXR signaling pathway (AID 1159527; calls by dose curve; further: nearly all actives have a fitted effect of over 35% in size; further: potency means the concentration at half of the fitted maximal effect)
# Chain of Retinoic acid receptor RXR-alpha (Homo sapiens) (P19793 whole entry, looked up): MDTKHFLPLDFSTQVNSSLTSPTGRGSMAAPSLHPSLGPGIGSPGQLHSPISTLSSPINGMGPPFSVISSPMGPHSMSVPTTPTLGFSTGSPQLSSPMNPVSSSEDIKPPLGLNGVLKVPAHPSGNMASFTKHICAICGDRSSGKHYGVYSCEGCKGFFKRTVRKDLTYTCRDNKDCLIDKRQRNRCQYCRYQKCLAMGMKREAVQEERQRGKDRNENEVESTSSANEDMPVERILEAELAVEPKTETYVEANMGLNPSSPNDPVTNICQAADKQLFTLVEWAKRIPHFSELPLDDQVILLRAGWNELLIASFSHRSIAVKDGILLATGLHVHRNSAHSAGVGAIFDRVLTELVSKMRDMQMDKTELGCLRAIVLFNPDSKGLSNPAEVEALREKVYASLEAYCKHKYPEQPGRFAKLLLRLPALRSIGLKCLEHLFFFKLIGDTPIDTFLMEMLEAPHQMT
# Procedure, shortened: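 Fluorescence ratio readout (460 vs 530 nm) from GeneBLAzer RXR-alpha HEK 293T cells after 16 hr compound treatment; cells seeded 5 hr beforehand in low-serum, charcoal-stripped medium.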
# [11] = qHTS assay to identify small molecule antagonists of the retinoid acid receptor (RAR) signaling pathway - cell viability counter screen (AID 1159551); further: nearly all actives have a fitted effect of over 35% in size
# Procedure, shortened: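 Viability of C3RL4 cells is quantified from ATP by luminescence after 6 h treatment at 37 C with compounds and 1 uM retinol.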
# [12] = qHTS assay to identify small molecule antagonists of the retinoic acid receptor (RAR) signaling pathway (AID 1159552; further: nearly all actives have a fitted effect of over 50% in size)
# Procedure, shortened: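 Using a RARE-driven luciferase construct in C3RL4 cells, retinol at 1 uM final provided the agonist stimulus while compounds were co-applied. After 6 hours at 37 C, luminescence was recorded to flag inhibitors of retinol signaling.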
# [13] = qHTS assay to identify small molecule agonists of the retinoic acid receptor (RAR) signaling pathway (AID 1159553)
# Procedure, shortened: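 Compounds dissolved in DMSO were pinned onto C3RL4 cells seeded the previous day, and plates were held 6 hr at 37 C. RARE-driven luciferase output was then read by luminescence.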
# [14] = qHTS assay to identify small molecule agonists of the RXR signaling pathway - cell viability counter screen (AID 1159529)
# Procedure, shortened: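 Viability read-out for the RXR-alpha agonist qHTS: luminescent CellTiter-Glo signal after 30 min at RT. HEK 293T bla reporter cells, 2% charcoal-stripped FBS, 16 hr compound incubation; tetraoctyl ammonium bromide as cytotoxic control.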
# [15] = qHTS assay to identify small molecule antagonists of the estrogen related receptor (ERR) signaling pathway - cell viability counter screen (AID 1224818);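 further: series mostly up to about 46 µM; viability measured after 17.5 h of compound exposure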
# Procedure, shortened: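 Cytotoxicity check run alongside the ERR antagonist screen: cells exposed to test compounds 17.5 h at 37 C, viability taken as CellTiter-Fluor fluorescence intensity.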
# [16] = target: Nuclear receptor ROR-gamma (Homo sapiens) (UniProt P51449); assay: qHTS assay to identify small molecule antagonists of the retinoid-related orphan receptor gamma (ROR-gamma) signaling pathway (AID 1159521; further: nearly all actives have a fitted effect of over 50% in size; further: potency means the concentration at half of the fitted maximal effect)
# Procedure, shortened: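 Screening format: cell-based luciferase reporter in CHO cells with doxycycline-inducible RORγ. Compound pre-exposure lasts 2 h, doxycycline is 1 uM final, induction runs 16 h at 37 C, and ONE-Glo luminescence is read.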
# [17] = qHTS assay to identify small molecule antagonists of the estrogen related receptor (ERR) signaling pathway (AID 1224819)
# Procedure, shortened: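 ERR reporter cells were plated at 2,000 cells/well and left 6 h at 37 C/5% CO2 before pin-tool transfer of compounds in DMSO. After 18 h at 37 C, One-Glo was added and luminescence was read 30 min later at room temperature.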
# [18] = qHTS assay to identify small molecule agonists of the estrogen related receptor (ERR) signaling pathway (AID 1224820)
# Procedure, shortened: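 Luminescence readout (One-Glo, 30 min RT) from NTP-supplied ERR cell line exposed to compounds for 18 h at 37 C. Cells seeded 2,000 per well and pre-incubated 6 h before pin-tool compound transfer.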
# [19] = system: estrogen-related receptor alpha (ERRalpha) with PGC-1alpha coactivator, human; assay: qHTS assay to identify small molecule antagonists of the estrogen related receptor signaling pathway with the pleiotropic PPARgamma coactivator (PGC) (AID 1224821; calls by dose curve)
# Procedure, shortened: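 PGC/ERR reporter cells; 6 h pre-incubation 37 C/5% CO2; pin-tool compound in DMSO, 18 h 37 C; One-Glo added, 30 min RT; luminescence read. qHTS antagonist mode.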
# [20] = qHTS assay to identify small molecule agonists of the estrogen related receptor signaling pathway with the pleiotropic PPARgamma coactivator (PGC) (AID 1224823)
# Procedure, shortened: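 Luminescence readout (One-Glo, 30 min RT) from PGC/ERR cell line treated 18 h at 37 C with pin-tool-delivered DMSO compound solutions; cells plated 6 h before dosing. Quantitative HTS format.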
SMILES,outcome [1],outcome [2],outcome [3],outcome [4],outcome [5],outcome [6],Potency [7],Potency [8],Potency [9],Potency [10],outcome [11],Potency [12],outcome [13],Potency [14],outcome [15],Potency [16],outcome [17],Potency [18],outcome [19],Potency [20]
O=S(=O)(O)NC1CCCCC1,inactive,inactive,inactive,inactive,inactive,inactive,inactive,inactive,inactive,inactive,inactive,inactive,inactive,–,–,–,–,–,–,–
O=S(=O)(O)c1ccc2cc(O)ccc2c1,inactive,inactive,inactive,inactive,inactive,inactive,inactive,inactive,inactive,inactive,inactive,inactive,inactive,–,–,–,–,–,–,–
Cn1c(=O)c2[nH]cnc2n(C)c1=O,inactive,inactive,inactive,inactive,inactive,inactive,inactive,inactive,inactive,13.8 µM (active) and inactive,inactive,–,–,inactive,inactive,–,–,–,–,–
CC(=O)OCC(COC(C)=O)OC(C)=O,inactive,inactive,inactive,inactive,inactive,inactive,inactive,inactive,inactive,inactive,inactive,–,–,–,–,inactive,–,–,–,–
NNC(=O)c1ccncc1,inactive,inactive,inactive,inactive,inactive,inactive,inactive,inactive,inactive,inactive,inactive,–,–,–,–,inactive,–,–,–,–
O=C(O)c1cccnc1,inactive,inactive,inactive,inactive,inactive,inactive,inactive,inactive,inactive,–,inactive,–,–,inactive,–,inactive,–,–,–,–
CNC[C@H](O)c1cccc(O)c1,inactive,inactive,inactive,inactive,inactive,inactive,inactive,inactive,inactive,inactive,inactive,inactive,inactive,inactive,inactive,–,inactive,inactive,–,–
Nc1ccn([C@H]2CC[C@@H](CO)O2)c(=O)n1,inactive,inactive,inactive,inactive,inactive,inactive,inactive,inactive,inactive,inactive,inactive,–,–,–,inactive,inactive,–,–,–,–
COc1c2occc2cc2ccc(=O)oc12,inactive,inactive,inactive,inactive,inactive,inactive,inactive,inactive,inactive,inactive,inactive,inactive,inactive,inactive,–,–,–,–,–,–
NC(N)=NC(=O)c1nc(Cl)c(N)nc1N,inactive,inactive,inactive,inactive,inactive,inactive,inactive,inactive,inactive,inactive,inactive,–,–,–,inactive,inactive,–,–,–,–
NC(=O)c1cnccn1,inactive,inactive,inactive,inactive,inactive,inactive,inactive,inactive,inactive,inactive,inactive,–,–,–,inactive,inactive,inactive,inactive,inactive,inactive
NC(N)=O,inactive,inactive,inactive,inactive,inactive,inactive,inactive,inactive,inactive,inactive,inactive,–,–,–,–,inactive,–,–,–,–
COc1ccc2[nH]cc(CCNC(C)=O)c2c1,inactive,inactive,inactive,inactive,inactive,inactive,inactive,inactive,inactive,inactive,inactive,–,–,–,inactive,inactive,inactive,inactive,inactive,inactive
C[C@]12C=CC(=O)C=C1CC[C@@H]1[C@@H]2[C@@H](O)C[C@@]2(C)[C@H]1CC[C@]2(O)C(=O)CO,inactive,inactive,inactive,inactive,inactive,inactive,inactive,inactive,inactive,inactive,inactive,inactive,inactive,–,–,inactive,–,–,–,–
CC(O)C(=O)O (stereo not given),inactive,inactive,inactive,inactive,inactive,inactive,inactive,inactive,inactive,inactive,inactive,inactive,inactive,–,–,inactive,–,–,–,–
c1ccc2[nH]ccc2c1,inactive,inactive,inactive,inactive,inactive,inactive,2.69 µM (active) and inactive,42.9 µM (active) and inactive,inactive,inactive,inactive,–,–,–,–,1.35 µM (active) and inactive,–,–,–,–
Nc1ccc(S(=O)(=O)Nc2nccs2)cc1,inactive,inactive,inactive,inactive,inactive,inactive,inactive,inactive,inactive,19.6 µM (active) and inactive,inactive,inactive,inactive,–,–,–,–,–,–,–
O=C1CN(/N=C/c2ccc([N+](=O)[O-])o2)C(=O)N1,inactive,inactive,inactive,inactive,inactive,inactive,inactive,inactive,inactive,inactive,inactive,inactive,inactive,–,–,–,–,–,–,–
Cc1ccccc1C(OCCN(C)C)c1ccccc1 (stereo not given),inactive,inactive,inactive,inactive,inactive,inactive,inactive,inactive,–,–,inactive,inactive,inactive,–,inactive,inactive,inactive,inactive,–,inactive
